Hit rate of the full screen: of about 68,000 compounds, about 2,700 (4%) showed an effect of 50% or more. Shown is part of a subset that was picked to be rich in strong results.

The test concerns Plasmodium berghei. As to the kind of experiment: Screen against P. berghei liver stage (PbLuc), transformed with Luciferase, at 2uM. The conditions noted are these: tested at 2 uM. Type of test: functional, HepG2.
`CCCOc1cc(C)ccc1NC(=O)N(C)C`: the INHIBITION is on record as -59.32%. `N#Cc1c(Cl)nsc1N1CCN(CC2CC2)CC1`: the INHIBITION is on record as 20.88%. Next, `CC(C)NC(=O)N1Cc2nccn2CC(CN2CCCC2)C1` (stereo unspecified): 2.5%; `O=C(c1cccc(Oc2ccccc2)c1)N1CCCC(O)(CO)CC1` (stereo unspecified): 53.66%. Next, `O=C(Cc1cccnc1)N1CCCC(n2cncn2)C1` (stereo unspecified): -7.82%; `Cc1ncnc2c1CCN(CC1CCOC1)CC2` (stereo unspecified): 8.73%; `CC1CCN(C(=O)c2cccc3ncccc23)CC1`: -29.11%. Next, `O=C(NCCCc1ccc(F)cc1)c1ccc(N2CCOCC2)cc1`: -26.8%; `Cc1cccc(CN2CCc3onc(Cn4cccc4)c3C2)n1`: 15.36%. For `Cc1cncc(NC(=O)c2ccc(CN3CC[C@H](O)C3)cc2)c1`, the INHIBITION amounted to 42.48%.

Regarding `CCCc1nc(C[S+]([O-])Cc2cn3cccc(C)c3n2)no1` (stereo unspecified), the INHIBITION stood at 16.37%.

As to `CCSCC(C)NCc1nc(-c2cccnc2)no1` (stereo unspecified), the INHIBITION was -15.07%. The same measure for `CC(O)CN(C)S(=O)(=O)c1ccc(C#N)cc1F` (stereo unspecified): 34.18%. As to `CCN1CCCC1CNCc1cc2cc(OC)ccc2[nH]c1=O` (stereo unspecified), the INHIBITION is recorded as 42.49%. Next, `CC/C=C(/C)C(=O)NS(=O)(=O)c1ccc(C#N)c(C(F)(F)F)c1`: 57%; `c1ccc(CN2Cc3[nH]nc(COc4cccnc4)c3C2)nc1`: 18.6%; `OCC1(O)CCN(Cc2ccc(C3CCCCO3)o2)CC1` (stereo unspecified): 61.27%. Next, `CCOC(=O)CN(C)C1CCc2ccccc21` (stereo unspecified): 44.71%; `COc1cc(S(=O)(=O)N2CCCc3ccccc32)cc(C(=O)O)c1OC`: 56.72%; `Nc1ncnc2[nH]c(N3CCCCC3)nc12`: -87.36%. Turning to `COC[C@@H]1CCC[C@]12CN(CCc1ccccc1)CCO2`, the INHIBITION was found to be -20.67%. Turning to `Cc1cc(C)n2ncc(CN3CCC(Cn4cc(CO)nn4)CC3)c2n1`, the INHIBITION amounted to 64.9%. Next, `Cc1nccc(C(=O)NC(CN2CCCC2=O)c2ccccc2)n1` (stereo unspecified): -45.82%; `Cn1ncc2c1C(COCC1CC1)CN(S(=O)(=O)C1CC1)C2` (stereo unspecified): 3.63%.

Consider `Cc1cccc(CN2CCC3(CC2)CN(c2cnn(C)c2)C(=O)CO3)n1`, for which the INHIBITION amounted to -29.81%. The same measure for `CC(C)c1nc(C(=O)N2C[C@H](C(C)C)[C@@H](N)C2)cs1`: 58.69%. Turning to `CC(C)CCN1C[C@@H]2C[C@H](C(=O)Nc3ccccc3)[C@H](C1)O2`, the INHIBITION turned out to be 73.15%. The same measure for `CCC(=O)NCC(=O)NCC(C)(C)c1cccc(Br)c1`: 15.2%; for `Cc1ccc2nc(CSCC(=O)Nc3nnc(C(C)C)s3)cc(=O)n2c1`: -3.16%. With `Oc1coc2cc(OC[C@@H]3CCCN4CCCC[C@H]34)ccc12`, the INHIBITION was -61.71%. The same measure for `CSCCc1n[nH]c2c1CN(S(=O)(=O)c1c(C)nn(C)c1C)CC2`: 59.8%. Next, `COc1ccc(-c2csc3c2c(N)nc(=O)n3CC(N)=O)cc1`: 23.16%; `CC(NCC1CCN(CCO)CC1)c1cccc(Cl)c1` (stereo unspecified): 34.46%. For `Cc1nc[nH]c1CN1CCCn2nc(CN3CCC(F)(F)CC3)cc2C1`, the INHIBITION was 8.48%. With `Cc1cc(CN(C)C2CCCN(Cc3noc(C)n3)C2)on1` (stereo unspecified), the INHIBITION came to -2.71%. The same measure for `COCCN(C(=O)c1cc(C)no1)c1ccc(C#N)cc1`: -43.03%.

In the case of `Cc1ccc(CN2CCOCC2)cc1NC(=O)c1ccsc1`, the INHIBITION is listed as 34.25%. Next, `CC(=O)N(Cc1noc(C)n1)C1CCN(CC(=O)N(C)C2CC2)C1` (stereo unspecified): -3.97%; `Cc1ccn2ncc(C(=O)N3CCCC(c4cc(C)[nH]n4)C3)c2n1` (stereo unspecified): 18.91%; `CC(=O)N1CCN(Cc2ccc(F)cc2)CC2(CC(=O)N(C)C2)C1` (stereo unspecified): 44.68%. For `O=C(NCc1cccnc1N1CCCC(O)C1)c1ccc2[nH]nnc2c1` (stereo unspecified), the INHIBITION is 33.13%. As to `O=C1CC(c2ccc(Cl)c(Cl)c2)c2c(n3ccsc3nc2=O)N1` (stereo unspecified), the INHIBITION is given as 24.44%. The same measure for `c1ccc(OC2COC3(CCN(Cc4ccccn4)CC3)C2)cc1` (stereo unspecified): 62.15%.

Turning to `Cc1nc(C)n(CC2CN(CCc3ccccc3Cl)CCO2)n1` (stereo unspecified), the INHIBITION is -7.08%. Take `Cn1cnc2c1CCN(CCCOc1ccc(S(C)(=O)=O)cc1)C2`: the INHIBITION is listed as 72.05%.

As for `Fc1ccc(-c2n[nH]cc2CNCCn2cccn2)cc1`, the INHIBITION came to 11.01%.

Turning to `O=C(O)c1cc(S(=O)(=O)Nc2cc(F)ccc2F)cc2c1OCCO2`, the INHIBITION is listed as -41.21%. Regarding `CN(Cc1nnnn1C1CC1)c1cccc2ccccc12`, the INHIBITION is on record as 4.86%. Regarding `CNc1cc2c(nn1)CCN(C(=O)c1ccc3c(c1)CCC3)C2`, the INHIBITION came to 29.12%. As to `CCc1nc(CN2CCCC(N(C)CCc3cccs3)C2)no1` (stereo unspecified), the INHIBITION is recorded as -14.04%. `C[S+]([O-])CCNC(=O)N1CCSC2(CCCCC2)C1` (stereo unspecified): the INHIBITION turned out to be -66.38%.

Values taken from ChEMBL document CHEMBL4513216, “Probing the Open Global Health Chemical Diversity Library for Multistage-Active Starting Points for Next-Generation Antimalarials” (ACS Infect Dis, 2020).
